In PubChem BioAssay (NCATS) one finds Potency, activity change, negative = viability loss and activity change, negative = inhibition data, which are given here for 48 compounds.

Test [1] deals with Calcium and integrin-binding protein 1 (Homo sapiens) (UniProt Q99828). Kind of test: Primary qHTS for Identification of Calcium Integrin Binding Protein 1 (CIB1) Competitor (AID 1508620).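 Also: GST tagged CIB1 binding a fluorescein labelled alphaIIb integrin peptide tracer; top concentration of the series differs between compounds.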 In short, it runs like this: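 CIB1-GST (1 uM final) and compound incubated 15 min at room temperature before adding FITC-alphaIIb peptide tracer (100 nM final). Competition for binding read by fluorescence polarization (ex 480, em 540) after another 15 min at room temperature.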
Sequence of Calcium and integrin-binding protein 1 (Homo sapiens) (Q99828 whole entry, looked up): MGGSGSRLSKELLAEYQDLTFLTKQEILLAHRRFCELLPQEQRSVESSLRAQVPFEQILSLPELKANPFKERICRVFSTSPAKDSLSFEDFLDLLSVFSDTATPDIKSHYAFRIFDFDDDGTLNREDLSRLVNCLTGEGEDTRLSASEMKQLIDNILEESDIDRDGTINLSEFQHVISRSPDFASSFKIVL

A short description of test [2]: Primary qHTS for inhibitors of nuclear receptor binding SET domain protein 2 (NSD2) in an isogenic RCH-ACV NSD2 p.E1099K mutant (9B) (AID 1645876). Also: nearly all actives have a fitted effect of over 70% in size. Also: potency is read from the fitted curve at half-maximal effect.

Results filed as inconclusive are left out. A call without a number means that no potency is given here. A number with no mark means an inactive call. Activity calls are given as the source filed them. Calls follow the shape of the dose curve; as a rule, active = well fitted inhibition curve with a large enough effect; inconclusive = small, poorly fitted or top-dose-only effect; inactive = flat fitted curve, though single readings scatter.

As to `CCC(C)/C=C(C)/C=C/c1cc2c(cn1)C(=O)C(C)(OC(C)=O)C(O)=C2Cl` (stereo unspecified), the Potency entry in test [1] and in test [2] was “inactive” each time.
As for `CC(C)C(C#N)O[C@@H]1O[C@H](CO[C@@H]2O[C@@H](C)[C@H](O)[C@@H](O)[C@H]2O)[C@@H](O)[C@H](O)[C@H]1O` (stereo partly specified), the Potency entry in test [1] and in test [2] was “inactive” throughout.
As to `C[C@@H]1C(=O)OC[C@H]2C(C(=O)O)=C[C@@H]3CC(C)(C)C[C@]312`, the Potency entry in test [1] and in test [2] was “inactive” each time.
For the compound `O=C(O)c1ccc(OC2OC(CO)C(O)C(O)C2O)cc1` (stereo unspecified), the Potency result in test [1] and in test [2] was “inactive” throughout.
Take `CC(=O)OC[C@@]12C(=O)C[C@@H](C)[C@]3(C[C@@H](c4ccoc4)O[C@H]3OC(C)=O)[C@H]1CCC[C@]21CO1`: the Potency result in test [1] was “inactive”. For the same compound, the Potency in test [2] was 12.6 µM (active).
The corresponding values for `CC(C)CCC1(O)C(=O)C(C)(C)C(O[C@@H]2O[C@H](CO)[C@@H](O)[C@H](O)[C@H]2O)C(C)(C)C1O` (stereo partly specified) are “inactive” and “inactive”.
For the compound `COc1c2c(c(CO)c3c1C(=O)OC3)OC1(C)CCC3(O)C(C)(C)OC(=O)CCC3(C)C1C2` (stereo unspecified), the Potency result in test [1] and in test [2] was “inactive” throughout.
With `C/C=C(/COC(=O)/C(C)=C/C)C(=O)OC(CC)c1ccc(OC)c(OC)c1` (stereo unspecified), the Potency result in test [1] and in test [2] was “inactive” in each case.
`CC1(C)CC2C=C(C(=O)O)C3COC(=O)C(O)(CO)C23C1` (stereo unspecified): the Potency result in test [1] and in test [2] was “inactive” in each case.
For the compound `CC(C)CC1NC(=O)C(C)NC(=O)C(CC(C)C)OC(=O)CCCNC1=O` (stereo unspecified), the Potency entry in test [1] and in test [2] was “inactive” each time.
`OC[C@H]1O[C@@H](O[C@H]2[C@H](OCc3ccccc3)O[C@H](CO[C@@H]3OC[C@@H](O)[C@H](O)[C@H]3O)[C@@H](O)[C@@H]2O)[C@H](O)[C@@H](O)[C@@H]1O`: the Potency entry in test [1] and in test [2] was “inactive” each time.
In the case of `COC(=O)C1=CO[C@@H](O[C@@H]2O[C@H](CO)[C@@H](O)[C@H](O)[C@H]2O)[C@@H]2C(COC(C)=O)=C[C@H](O)[C@H]12`, the Potency result in test [1] and in test [2] was “inactive” throughout.
With `C[C@@H]1CC[C@]2(C(=O)O)CC[C@]3(C)C(=CCC4[C@@]5(C)C[C@@H](O)[C@H](O)[C@@](C)(CO)C5CC[C@]43C)C2[C@]1(C)O` (stereo partly specified), the Potency entry in test [1] and in test [2] was “inactive” throughout.
On to `CC(=O)O[C@@H]1[C@@H](O)[C@H](O[C@H]2CC[C@]34C[C@]35CC[C@]3(C)[C@@H]([C@@]6(C)CC[C@@H](C(C)(C)O)O6)[C@@H](O)C[C@@]3(C)[C@@H]5C[C@H](O[C@@H]3O[C@H](CO)[C@@H](O)[C@H](O)[C@H]3O)[C@H]4C2(C)C)OC[C@H]1O`, for which the Potency entry in test [1] and in test [2] was “inactive” each time.
`CCOc1cc(C)c(Cl)cc1S(=O)(=O)n1cnc2ccccc21`: the Potency entry in test [1] and in test [2] was “inactive” in each case.
As for `C=C1C(=O)O[C@H](CCC)[C@H]1C(=O)O`, the Potency entry in test [1] and in test [2] was “inactive” in each case.
Consider `O=C1NC(=O)C(c2cn3c4c(cccc24)CCC3)C1c1c[nH]c2ccccc12` (stereo unspecified), for which the Potency result in test [1] was “inactive”. Besides, the Potency in test [2] was 1.03 µM (active).
`CC1(O)CC(O)C2(O)C=COC(O[C@@H]3O[C@H](CO)[C@@H](O)[C@H](O)[C@H]3O)C12` (stereo partly specified): the Potency entry in test [1] and in test [2] was “inactive” each time.
Turning to `O=C(c1ccc2nccnc2c1)N1CCCCC1`, the Potency result in test [1] and in test [2] was “inactive” each time.
Take `C[C@@H]1O[C@@H](O[C@@H]2CO[C@@H](O[C@H]3CC[C@@]4(C)C(CC[C@]5(C)C4CC=C4[C@@H]6CC(C)(C)CC[C@]6(C(=O)O[C@@H]6O[C@H](CO)[C@@H](O)[C@H](O)[C@H]6O)CC[C@]45C)[C@]3(C)CO)[C@H](O)[C@H]2O[C@@H]2O[C@H](CO)[C@@H](O)[C@H](O)[C@H]2O)[C@H](O)[C@H](O)[C@H]1O` (stereo partly specified): the Potency result in test [1] was “inactive”. Moreover, the activity change, negative = viability loss in test [2] is -16% [at 9.23 µM].
In the case of `CC1CCC2(C(=O)O)CCC3(C)C(=CCC4C5(C)CCC(OC(=O)/C=C/c6ccccc6)C(C)(C)C5CCC43C)C2C1C` (stereo unspecified), the Potency entry in test [1] and in test [2] was “inactive” throughout.
In the case of `CCOc1ccc2nc(SCCN3CCOCC3)[nH]c2c1`, the Potency entry in test [1] and in test [2] was “inactive” in each case.
As to `O=C1C=CC2OC(c3ccccc3)C(O)C2O1` (stereo unspecified), the Potency entry in test [1] was “inactive”. For the same compound, the Potency in test [2] was 5.78 µM (active).
On the same counts, the results for `COC(=O)C[C@H]1C(C)(C)[C@H](OC(=O)C(C)C)[C@@]2(O)C(=O)[C@]1(C)C1CC[C@]3(C)C(CC(=O)O[C@H]3c3ccoc3)[C@]13O[C@@H]32` (stereo partly specified) are “inactive” and “inactive”.
With `CCC(C)C(=O)OC1CC(O)C23C4OCC5(C(O)CC2C1(C)C(O)O4)C3C(=O)CC1(C)C(c2ccoc2)CC2OC215` (stereo unspecified), the Potency entry in test [1] is “inactive”. The Potency in test [2] was 0.399 µM (active).
On to `C/C=C1\[C@H](O[C@@H]2O[C@H](CO)[C@@H](O)[C@H](O)[C@H]2O)OC=C(C(=O)OC)[C@H]1CC(=O)O`, for which the Potency result in test [1] and in test [2] was “inactive” in each case.
In the case of `Cc1cc(O)cc(O[C@@H]2O[C@H](CO)[C@@H](O)[C@H](O)[C@H]2O)c1`, the Potency result in test [1] and in test [2] was “inactive” throughout.
`C=C1C(=O)OC2CC(C)=C(C(C)CCCO)C(O)C12` (stereo unspecified): the Potency entry in test [1] and in test [2] was “inactive” throughout.
Take `C(#Cc1nc2ncccc2nc1OCCN1CCCC1)c1ccccc1`: the Potency entry in test [1] was “inactive”. For the same compound, in test [2], the Potency was 2.58 µM (active).
Take `COC1CC(O[C@H]2CC[C@@]3(C)C(=CC[C@]4(O)C3[C@H](OC(C)=O)[C@@H](OC(=O)c3ccccc3)[C@]3(C)[C@@H](C(C)=O)CC[C@@]34O)C2)OC(C)C1OC1CC(OC)C(OC2CC(OC)C(OC3OC(C)C(OC4OC(CO)C(O)C(O)C4O)C(OC)C3O)C(C)O2)C(C)O1` (stereo partly specified): the activity change, negative = inhibition in test [1] is -4.32% [at 12.4 µM]. Also, the activity change, negative = viability loss in test [2] was -11.2% [at 9.23 µM].
In the case of `OC[C@H]1O[C@@H](OC(CCCCc2ccc(O)cc2)CCc2ccc(O)cc2)[C@H](O)[C@@H](O)[C@@H]1O` (stereo partly specified), the Potency entry in test [1] and in test [2] was “inactive” in each case.
In the case of `COc1cc(-c2ncn(/C=C\C(=O)OC(C)C)n2)cc(C(F)(F)F)c1`, the Potency result in test [1] is “inactive”. Moreover, the Potency in test [2] is 0.129 µM (active).
Consider `COC(=O)C1=CO[C@@H](O[C@@H]2O[C@H](CO)[C@@H](O)[C@H](O)[C@H]2O)[C@H]2[C@@H]1CC(OC)O[C@@H]2C` (stereo partly specified), for which the Potency result in test [1] and in test [2] was “inactive” each time.
Regarding `CC(C)CNCc1ccc(-c2ccccc2S(=O)(=O)N2CCCC2)cc1`, the Potency entry in test [1] and in test [2] was “inactive” each time.
As for `CC1(C)CC[C@]2(C(=O)O[C@@H]3O[C@H](CO)[C@@H](O)[C@H](O)[C@H]3O)CC[C@]3(C)C(=CCC4[C@@]5(C)CC[C@H](O[C@@H]6O[C@H](C(=O)O)[C@@H](O)[C@H](O)[C@H]6O)[C@@](C)(CO)C5CC[C@]43C)C2C1` (stereo partly specified), in test [1], the Potency result is “inactive”. In addition, the activity change, negative = viability loss in test [2] is 3.1% [at 9.23 µM].
As to `C=C1CC[C@@H]2[C@](C)(CO[C@@H]3O[C@H](CO)[C@@H](O)[C@H](O)[C@H]3O)[C@H](O)CC[C@@]2(C)[C@@H]1C/C=C1/C(=O)OC[C@H]1O`, the Potency entry in test [1] and in test [2] was “inactive” in each case.
Consider `CC1(C)CC[C@]2(C(=O)O)[C@H](O)C[C@]3(C)C(=CCC4[C@@]5(C)CC[C@H](O[C@@H]6O[C@H](CO[C@@H]7OC[C@H](O)[C@H](O)[C@H]7O[C@@H]7OC[C@@H](O)[C@H](O)[C@H]7O)[C@@H](O)[C@H](O)[C@H]6O[C@@H]6O[C@H](CO)[C@@H](O)[C@H](O)[C@H]6O)C(C)(C)C5CC[C@]43C)[C@@H]2C1` (stereo partly specified), for which the Potency result in test [1] was “inactive”. Besides, in test [2], the activity change, negative = viability loss was -4.67% [at 9.23 µM].
Take `CC1=CC2C(CC1OC1OC(CO)C(O)C(O)C1O)C(C)CC(=O)C2C(C)C` (stereo unspecified): the Potency result in test [1] and in test [2] was “inactive” throughout.
Turning to `CC1OC(OC2C(O)C(OC3CCC4(C)C(CCC5(C)C4CC=C4C6CC(C)(COC7OC(CO)C(O)C(O)C7O)CC(O)C6(C)CCC45C)C3(C)C)OC(C(=O)O)C2O)C(O)C(O)C1OC1OCC(O)C(O)C1O` (stereo unspecified), the Potency result in test [1] was “inactive”. For the same compound, the activity change, negative = viability loss in test [2] is -10.7% [at 9.23 µM].
Consider `CC1(C)CCCC2(C)C1C(O)C=C(CO)C2(O)CO` (stereo unspecified), for which the Potency entry in test [1] and in test [2] was “inactive” each time.
Turning to `O=C(/C=C/c1ccc(O)cc1)N[C@@H](Cc1ccc(O)cc1)C(=O)O`, the Potency entry in test [1] and in test [2] was “inactive” each time.
As for `CC(C)=CCC/C(C)=C/CCC1(C)Oc2c(c(O)cc3c2CN(C(CCC(=O)O)C(=O)O)C3=O)CC1O` (stereo unspecified), the Potency entry in test [1] and in test [2] was “inactive” in each case.
In the case of `CC(C)=CCC/C(C)=C/Cc1ccc(O)c(C2OC(=O)c3cc(C(=O)O)cc(O)c32)c1O` (stereo unspecified), the Potency entry in test [1] and in test [2] was “inactive” throughout.
On to `O=C1CCC=CC1(O)C(=O)OCc1ccccc1O[C@@H]1O[C@H](CO)[C@@H](O)[C@H](O)[C@H]1O` (stereo partly specified), for which the Potency entry in test [1] is “inactive”. In test [2], the Potency was 12.6 µM (active).
On the same counts, the results for `C=C1C[C@]23C[C@H]1CC[C@H]2[C@@]1(C)CCC[C@@]2(C)C(=O)O[C@@H]([C@@H]3O)[C@@H]12` are “inactive” and “inactive”.
`Oc1ccc(CNc2ccccc2F)c2cccnc12`: the Potency result in test [1] was “inactive”. Further, the Potency in test [2] is 12.9 µM (active).
On to `C=C1CCCC2(C)CC3(OC)OC(=O)C(C)=C3CC12` (stereo unspecified), for which the Potency result in test [1] and in test [2] was “inactive” throughout.
Consider `C=C1C(O)C[C@@H]2C(C(=O)O)=CO[C@@H](O[C@@H]3O[C@H](CO)[C@@H](O)[C@H](O)[C@H]3OC(=O)c3ccc(O)cc3)[C@H]12` (stereo partly specified), for which the Potency result in test [1] and in test [2] was “inactive” each time.
